Results published in PubChem BioAssay AID1159580 (chemical genetic matrix, 2015).
Where “and” joins values, the source holds several entries; their conditions need not be identical. Equal values may be shown once. Hit rate of the full screen: of about 5,500 compounds, about 2,000 (36%) were called active. About 18% were inconclusive and are not listed. Cut-off read from the data, not from the text of the source: active = normalized growth mostly below about 0.91 (no sharp cut-off); inconclusive = no clear call, values can overlap the other calls; inactive = mostly above about 0.92. The list shows a part of the results.

Test: chemical genetic growth profiling, strain panel (AID 1159580);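 note: tested at 20 µM; growth read once vehicle control cultures reached saturation at 30 °C; 1 = growth at the plate median or of vehicle wells; lower values mean less growth of the strain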
Conditions: S. cerevisiae deletion strains, growth OD

Measured: normalized growth

CCn1cc(C(=O)O)c(=O)c2cc(F)c(N3CCNCC3)cc21
inactive: locus YAL013W, strain DEP1, stronger effect = lower value 1 | locus YAL021C, strain ccr4, stronger effect = lower value 0.967 | locus YAL026C, strain drs2, stronger effect = lower value 0.978 | locus YAL030W, strain snc1, stronger effect = lower value 0.988 | locus YBL061C, strain skt5, stronger effect = lower value 0.991 | locus YBR009C, strain hhf1, stronger effect = lower value 0.983 | locus YBR021W, strain FUR4, stronger effect = lower value 0.905 | locus YBR023C, strain chs3, stronger effect = lower value 0.989 | locus YBR171W, strain sec66, stronger effect = lower value 0.988 | locus YBR229C, strain ROT2, stronger effect = lower value 1.01 | locus YBR231C, strain swc5, stronger effect = lower value 0.986 | locus YBR279W, strain paf1, stronger effect = lower value 0.978 | locus YCL011C, strain gbp2, stronger effect = lower value 0.983 | locus YCL016C, strain dcc1, stronger effect = lower value 0.998 | locus YCL029C, strain bik1, stronger effect = lower value 1 | locus YCL061C, strain MRC1, stronger effect = lower value 0.989 | locus YCL069W, strain vba3, stronger effect = lower value 0.966 | locus YCR088W, strain abp1, stronger effect = lower value 0.992 | locus YDL005C, strain med2, stronger effect = lower value 0.973 | locus YDL035C, strain GPR1, stronger effect = lower value 1 | locus YDL040C, strain nat1, stronger effect = lower value 0.99 | locus YDL074C, strain BRE1, stronger effect = lower value 1.02 | locus YDL101C, strain DUN1, stronger effect = lower value 1 | locus YDL134C, strain PPH21, stronger effect = lower value 0.994 | locus YDL185W, strain tfp1, stronger effect = lower value 0.998 | locus YDL192W, strain arf1, stronger effect = lower value 0.995 | locus YDR001C, strain nth1, stronger effect = lower value 0.98 | locus YDR069C, strain doa4, stronger effect = lower value 0.964 | locus YDR101C, strain arx1, stronger effect = lower value 0.972 | locus YDR137W, strain rgp1, stronger effect = lower value 0.97 | locus YDR159W, strain sac3, stronger effect = lower value 0.948 | locus YDR162C, strain NBP2, stronger effect = lower value 0.997 | locus YDR195W, strain ref2 0.962 | locus YDR297W, strain sur2, stronger effect = lower value 0.992 | locus YDR318W, strain mcm21, stronger effect = lower value 0.995 | locus YDR334W, strain swr1, stronger effect = lower value 0.981 | locus YDR335W, strain msn5, stronger effect = lower value 0.928 | locus YDR388W, stronger effect = lower value 1 | locus YDR392W, strain spt3, stronger effect = lower value 0.873 | locus YDR502C, strain sam2, stronger effect = lower value 1.01 | locus YEL003W, strain gim4, stronger effect = lower value 0.984 | locus YEL037C, strain rad23, stronger effect = lower value 0.976 | locus YEL061C, strain CIN8 (second series), stronger effect = lower value 0.97 | locus YEL061C, strain CIN8, stronger effect = lower value 1.01 | locus YER015W, strain faa2, stronger effect = lower value 0.987 | locus YER016W, strain bim1, stronger effect = lower value 0.986 | locus YER110C, stronger effect = lower value 0.996 | locus YER111C, strain swi4, stronger effect = lower value 0.975 | locus YER155C, strain BEM2 (second series), stronger effect = lower value 0.95 | locus YER155C, strain BEM2, stronger effect = lower value 1.01 | locus YER167W, strain BCK2, stronger effect = lower value 1 | locus YFR010W, strain ubp6, stronger effect = lower value 0.972 | locus YGL078C, strain dbp3, stronger effect = lower value 0.998 | locus YGL086W, strain mad1, stronger effect = lower value 0.992 | locus YGL167C, strain pmr1, stronger effect = lower value 0.985 | locus YGL173C, strain kem1, stronger effect = lower value 0.98 | locus YGL227W, strain vid30, stronger effect = lower value 0.979 | locus YGL240W, strain doc1, stronger effect = lower value 0.973 | locus YGL248W, strain PDE1, stronger effect = lower value 1 | locus YGL253W, strain hxk2, stronger effect = lower value 0.995 | locus YGR078C, strain PAC10, stronger effect = lower value 1 | locus YGR135W, strain pre9, stronger effect = lower value 0.988 | locus YGR229C, strain SMI1, stronger effect = lower value 1.02 | locus YGR252W, strain gcn5, stronger effect = lower value 0.912 | locus YHR013C, strain ard1, stronger effect = lower value 0.928 | locus YHR027C, strain rpn1, stronger effect = lower value 0.987 | locus YHR030C, strain SLT2, stronger effect = lower value 0.999 and 0.974 | locus YHR079C, strain IRE1 (second series), stronger effect = lower value 0.995 | locus YHR079C, strain IRE1, stronger effect = lower value 0.974 | locus YHR094C, strain hxt1, stronger effect = lower value 0.998 | locus YHR129C, strain ARP1, stronger effect = lower value 1 | locus YHR142W, strain chs7, stronger effect = lower value 0.971 | locus YHR200W, strain rpn10, stronger effect = lower value 0.998 | locus YIL066C, strain RNR3, stronger effect = lower value 1.01 | locus YIL073C, strain SPO22, stronger effect = lower value 1 | locus YIL125W, strain kgd1, stronger effect = lower value 1 | locus YIR030C, strain dcg1, stronger effect = lower value 0.999 | locus YJL092W, strain hpr5, stronger effect = lower value 0.982 | locus YJL095W, strain BCK1 (second series), stronger effect = lower value 0.993 | locus YJL095W, strain BCK1, stronger effect = lower value 0.991 and 0.996 | locus YJL115W, strain asf1, stronger effect = lower value 0.976 | locus YJL129C, strain trk1, stronger effect = lower value 0.929 | locus YJL134W, strain LCB3, stronger effect = lower value 1 | locus YJL154C, strain vps35, stronger effect = lower value 0.974 | locus YJL164C, strain tpk1, stronger effect = lower value 0.988 | locus YJL166W, strain qcr8, stronger effect = lower value 1 | locus YJL168C, strain set2, stronger effect = lower value 1 | locus YJL187C, strain SWE1 (second series), stronger effect = lower value 1.01 | locus YJL187C, strain SWE1, stronger effect = lower value 0.985
